Results: publication PMC4552634, “A New Set of Chemical Starting Points with Plasmodium falciparum Transmission-Blocking Potential for Antimalarial Drug Discovery” (PLoS ONE, 2015)
About 3,200 (25%) of roughly 13,000 compounds showed an effect of 50% or more. This is one part of the list.

System: P. falciparum stage V gametocytes
Design: BacTiter-Glo ATP luminescence viability of purified stage V gametocytes in 384-well plates, per cent inhibition versus DMSO
Details: 48 h, 5 µM; inhibitor

Compound | % Inhibition [%]
COC(=O)C(NC(=O)NC1CCN(c2ccnc(Nc3ccc(F)cc3)n2)C1)c1ccccc1 (stereo not drawn) [TCMDC-133595] | 4.499
CCCCCCNCCOc1ccc(-c2nc(-c3ccccc3)c(-c3ccccc3)[nH]2)cc1 [TCMDC-137684] | 76.06
CCOC(=O)Nc1cc(-c2csc(N=C(N)N)n2)cc([N+](=O)[O-])c1 [TCMDC-137230] | -82.77
CCc1c(CCNCCCC(C)CCNCCc2ccc(OC)c(OC)c2CC)ccc(OC)c1OC (stereo not drawn) [TCMDC-132065] | 107.6
CC12CCC(C(=O)N(CC(O)Cn3c4ccc(Cl)cc4c4cc(Cl)ccc43)C1=O)C2(C)C (stereo not drawn) [TCMDC-125719] | 82.98
N#CC(NC(=O)C=Cc1ccccc1)c1ccccc1 (stereo not drawn) [TCMDC-131635] | -0.4742
O=C(NC1CCC(CN2CCC(c3c[nH]c4ccccc34)CC2)CC1)c1cc(-c2ccc(F)cc2F)ccc1O (stereo not drawn) [TCMDC-139894] | -31.8
Cc1[nH]c(C)c(-c2ccc(Oc3cc(Cl)cc(Cl)c3)cc2)c(=O)c1Cl [TCMDC-137391] | 69.19
Cc1sc2ncnc(Sc3nc4ccccc4[nH]3)c2c1C [TCMDC-123835] | 57.62
CCOC(=O)C1=C(C)NC2=C(C(=O)CCC2)C1c1cn(Cc2ccc(Cl)cc2Cl)nc1-c1ccccc1 (stereo not drawn) [TCMDC-125393] | -36.58
O=C(/C=C/c1ccc(Cl)c(Cl)c1)NCCCCCN1CCCN(C(=O)Nc2cc(Cl)cc(Cl)c2)CC1 [TCMDC-135760] | -3.132
N#Cc1ccc(NC(=O)c2ccc(Cc3ccc4c(c3)CCN(C3CCC3)CC4)cn2)cc1 [TCMDC-136453] | 22.22
O=S(=O)(NCCN1CCCC1)c1cccc(-c2cccc(CNCc3ccsc3)c2)c1 [TCMDC-132277] | 89.41
CCCCCCNC(=O)C1Cc2c([nH]c3ccc(C)cc23)C2(CCN(Cc3ccccc3)CC2)N1 (stereo not drawn) [TCMDC-141091] | 29.77
COc1cc(C(=O)NCCCN2CCN(c3cccc(Cl)c3)CC2)ccc1-c1nc2cc(Cl)c(F)cc2[nH]1 [TCMDC-140095] | -11.24
CCCCCCCCCn1c(NCc2cc(Cl)ccc2O)nc2ccccc21 [TCMDC-123817] | -10.34
COc1cc2nc(N3CCC(CNC(=O)c4ccc(-c5ccc(C(F)(F)F)cc5)cc4)CC3)nc(N)c2cc1OC [TCMDC-138716] | 114.6
Cc1cc(N[C@@H](CC(C)C)C(=O)NCc2cccc(F)c2)nc(Nc2ccccc2)n1 [TCMDC-134737] | -10.43
COCCNCc1cccc(-c2cccc(CNC3CCN(Cc4ccccc4)CC3)c2)c1 [TCMDC-140481] | 99.88
Cc1cccc(C)c1CNc1ccnc2cc(Br)ccc12 [TCMDC-132168] | -25.57
COc1ccc2nccc([C@@H](O)CN3CCC(NC(=O)C(c4cc5ccccc5s4)N4CC(C)OC(C)C4)CC3)c2c1 (stereo partly drawn) [TCMDC-140995] | 7.748
CC(C)C[C@H](NC(=O)c1ccc(OCCN2CCOCC2)cc1)C(=O)N[C@H](/C=N/NC(=O)c1ccccc1)CCc1ccccc1 [TCMDC-135817] | 2.96
COc1ccc2nccc([C@@H](O)CN3CCC(NC(=O)C(=O)c4c[nH]c5c(C)cccc45)CC3)c2c1 [TCMDC-141107] | -28.63
Cc1cc(N2CCN(C3CCCCC3)CC2)nc2cccc(O)c12 [TCMDC-124411] | 54.36

Compound | % Inhibition [%]
CCOc1ccc2nc(N(CCCn3ccnc3)C(=O)C=Cc3cccs3)sc2c1 [TCMDC-124925] | -19.53
CCn1ccc2c3c(N)nc(N)nc3ccc21 [TCMDC-139864] | 0.4857
CN(C)c1ccc(CN2CCC(CNC(=O)c3cc(-c4ccccc4Cl)cs3)C2)cc1 (stereo not drawn) [TCMDC-134455] | 49.98
CC(C)(CNC(=O)[C@H]1CCCCN1)c1nc(-c2ccc(Cl)c(O)c2)c(-c2ccncc2)[nH]1 [TCMDC-141070] | -44.74
CS(=O)(=O)Nc1ccc(-c2cnc3[nH]cc(-c4ccc(C(=O)O)cc4)c3c2)cc1 [TCMDC-136306] | 30.86
Cc1ccc(CN2CCCN(Cc3cccc(NC(=O)c4ccc(-c5ccccc5)cc4)c3)CC2)cc1C [TCMDC-141851] | -43.17
O=[N+]([O-])c1cc(C(c2ccc(O)c([N+](=O)[O-])c2)C(Cl)(Cl)Cl)ccc1O [TCMDC-124158] | 25.13
CCn1c(Sc2ccc(C#N)c([N+](=O)[O-])c2)nnc1-c1cc(OC)cc(OC)c1 [TCMDC-135587] | 21.42
CN(C)c1ccc(C=Cc2nc(=O)c3ccccc3o2)cc1 [TCMDC-123870] | 44.95
CCOc1cc(C)ccc1C1CCN(CCN2CCC(CNC(=O)c3ccc(-c4ccc(C(F)(F)F)cc4)cc3)CC2)CC1 [TCMDC-138805] | 96.77
CCCN(Cc1nnc(-c2cccs2)o1)C(=O)CSc1nnnn1-c1cc(C)cc(C)c1 [TCMDC-125265] | 15.05
CC(C)Nc1nc(NCCc2cnc[nH]2)nc(Nc2ccc(Oc3ccccc3)cc2)n1 [TCMDC-139746] | -7.765
COc1ccc(N2CCN(CCCCNC(=O)c3ccc(NC(=O)c4cc(Cl)cc(Cl)c4)cc3)CC2)c(OC)c1 [TCMDC-138158] | -3.672
CC[C@H]1CN2CCc3c([nH]c4ccccc34)[C@@H]2C[C@@H]1CC1c2cc(OC)c(OC)cc2CCN1C (stereo partly drawn) [TCMDC-142011] | -85.21
O=C(NC1CC1)c1cnc(N2CCC(OCc3ccccc3)CC2)c(Cl)c1 [TCMDC-134610] | 14.6
COc1cc(Cc2cnc(N)nc2N)cc(OCCCCc2nn[nH]n2)c1OC [TCMDC-138032] | 13.98
C=C[C@]1(C)C[C@@H](OC(=O)NC(=O)C2CCN(C(=O)CSc3ccccc3)CC2)[C@]2(C)[C@H](C)CC[C@]3(CCC(=O)[C@H]32)[C@@H](C)[C@@H]1O [TCMDC-139971] | 14.26
CCCN(C(=O)c1ccccc1C)c1nnc(-c2cccc(C)c2)s1 [TCMDC-124387] | 20.16
Cc1ccc2c(=O)n(C)c(=O)n(C)c2n1 [TCMDC-123937] | 60.67
O=C(/C=C/c1ccc(Cl)c(Cl)c1)NC1CCC(CN2CCC(c3nc4ccccc4n3CCCO)CC2)CC1 (stereo not drawn) [TCMDC-140313] | 5.954
COC(=O)C1(NC(=O)c2ccc(-n3nc(C)c(-c4ccccc4)c3N)cc2)CCCC1 [TCMDC-134041] | 30.38
O=C(NCc1ccc(Cl)c(Cl)c1)c1ccc(-c2nc3ccc(Cl)cc3[nH]2)cc1 [TCMDC-140441] | 19.73
Cc1[nH]c2ccccc2c1C(=O)CSc1nn(-c2ccccc2)c(=S)s1 [TCMDC-124893] | 60.68
CN(C)c1ccc(-c2ccc(C(=O)NC3CCN(Cc4ccccc4F)CC3)s2)cc1 [TCMDC-134368] | -72.91

Compound | % Inhibition [%]
Cc1ccc(CNC(=O)[C@H](Cc2ccccc2)Nc2cc(C)nc(NCc3ccccc3C)n2)cc1 [TCMDC-134905] | 48.7
CCCN(C(=O)c1ccccc1C)c1nnc(-c2ccccc2C)s1 [TCMDC-124386] | 7.474
Cc1cnc(-c2ccc(NC(=O)c3coc4ccc(N5CC(C)N(C)C(C)C5)cc34)cc2)o1 (stereo not drawn) [TCMDC-141361] | 27.19
O=C(/C=C/C=C/c1ccccc1)NC1CCC(CN2CCC(c3c[nH]c4ccccc34)CC2)CC1 (stereo not drawn) [TCMDC-139708] | 100.6
c1ccc(COc2ccc(Nc3ncnc4cnc(-c5ccc(CNc6cccnc6)o5)cc34)cc2)cc1 [TCMDC-137776] | 19.44
CC(C)(C)c1ccc2nc(-c3ccc(/C=C/C(=O)NCc4ccc(Cl)c(Cl)c4)cc3)[nH]c2c1 [TCMDC-140457] | 61.32
c1cncc(CCNCc2ccc(-c3ccc(CNC4Cc5ccccc5C4)cc3)cc2)c1 [TCMDC-141458] | 22.23
COc1cc2nc(N3CCC(CNC(=O)c4cc5ccccc5s4)CC3)nc(N)c2cc1OC [TCMDC-138189] | 0.3187
CCOc1ccc(C(Cc2ccccc2)NC(=O)c2cccnc2)cc1OCC (stereo not drawn) [TCMDC-124519] | 50.66
Oc1ccc(CN2CCN(CCOC(c3ccc(F)cc3)c3ccc(F)cc3)CC2)cc1Cl [TCMDC-135691] | 8.088
CC(C)C[C@@H](CNC[C@H](CC(C)C)NC(=O)OC(C)(C)C)NC(=O)OC(C)(C)C [TCMDC-132080] | -74.95
Cc1cc(Nc2ccc(C)c(Cl)c2)n2nc(C(F)(F)F)nc2n1 [TCMDC-124919] | -6.645
Cc1cc2ccc(-c3cccc(CN)c3)cc2nc1N [TCMDC-137624] | 65.41
Cc1cc(OC(C)C(=O)N2CCc3ccccc32)ccc1Cl (stereo not drawn) [TCMDC-123696] | 25.65
CC(C)Cn1c(N)cc(=O)n(C)c1=O [TCMDC-123470] | 3.426
O=C(Nc1ccc(Cl)cc1)Nc1cccc(-c2ccc(-c3nc4ccccc4[nH]3)cc2)c1 [TCMDC-133182] | -15.2
CCN(CC)CCNC(=O)/C(=C/C=C/c1cc2cc(Cl)c(Cl)cc2[nH]1)OC [TCMDC-139013] | -18.02
CC(=O)Nc1ccc(CN2CCCN(c3cc(NC(=O)c4cccc(C)c4)ccn3)CC2)cc1 [TCMDC-134980] | 8.133
c1ccc(COc2ccc(COc3ccc(Cn4ccnc4)cc3)cc2)cc1 [TCMDC-136714] | 11.69
CCOc1ccc(OCCCON2C(N)=NC(N)=NC2(C)C)cc1 [TCMDC-131735] | -0.1444
CN(N=Cc1ccccc1)C(N)=NCCCC#Cc1cccc(CN2CCCC2)c1 [TCMDC-136886] | 99.7
Cc1nc(-c2nc(NCCc3c(C)noc3C)ncc2-c2ccsc2)sc1C [TCMDC-125357] | 20.64
NC(=O)c1ccccc1Nc1nc(Nc2cccc(N3CCN(CCO)CC3)c2)ncc1Cl [TCMDC-134114] | 94.95
CCCNC(=O)c1cncc(-c2ccc(CNC3Cc4ccccc4C3)cc2)c1 [TCMDC-134242] | -9.717
